Here are results for 25 compounds from PubChem BioAssay (NCATS).

Results filed as inconclusive are left out. Where a call stands in place of a potency, no number is given. The source made the active and inactive calls. The call rests on the fitted dose curve; in most records, active means well fitted inhibition curve with a large enough effect; inconclusive means small, poorly fitted or top-dose-only effect; inactive means flat fitted curve, though single readings scatter.

The target of this test is Calcium and integrin-binding protein 1 (Homo sapiens) (UniProt Q99828). The test is described as follows: Primary qHTS for Identification of Calcium Integrin Binding Protein 1 (CIB1) Competitor (AID 1508620).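 Further: GST tagged CIB1 binding a fluorescein labelled alphaIIb integrin peptide tracer; top concentration of the series differs between compounds.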 Particulars: CIB1-GST / FITC-alphaIIb peptide fluorescence polarization; series mostly up to 114 µM. The procedure, abridged: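 CIB1-GST (1 uM final) and compound incubated 15 min at room temperature before adding FITC-alphaIIb peptide tracer (100 nM final). Competition for binding read by fluorescence polarization (ex 480, em 540) after another 15 min at room temperature.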
Chain of Calcium and integrin-binding protein 1 (Homo sapiens) (Q99828 whole entry, looked up): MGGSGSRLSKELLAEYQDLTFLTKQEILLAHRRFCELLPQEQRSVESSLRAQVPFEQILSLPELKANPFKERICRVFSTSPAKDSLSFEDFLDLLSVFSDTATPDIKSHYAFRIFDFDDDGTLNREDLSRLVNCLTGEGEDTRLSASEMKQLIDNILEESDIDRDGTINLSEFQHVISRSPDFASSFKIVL
In the case of `CC(O)c1cc2c(s1)c1cnn(Cc3ccccc3F)c(=O)c1n2C` (stereo not given), the Potency result is “inactive”.

As for `Cc1cc(NS(=O)(=O)c2cc3c(cc2N[C@@H](C)CO)NC(=O)CC3)ccc1F`, the Potency entry was “inactive”.

In the case of `O=C(c1ccccc1O)N(Cc1ccccc1)Cc1ccccc1`, the Potency result was “inactive”.

Regarding `Cc1ccc(OCCn2c(CCNC(=O)C3CCOCC3)nc3ccccc32)cc1`, the Potency entry was “inactive”.

Take `CC(=O)c1ccc(N2CCN(S(=O)(=O)c3ccc4c(c3)n(C)c(=O)n4C)CC2)cc1`: the Potency result was “inactive”.

With `CC(=O)N1CCN(c2ccc(NCc3ccccc3)cc2)CC1`, the Potency result is “inactive”.

With `O=C(Nc1ccc(-c2nc3ccccc3[nH]2)cc1)Nc1ccc2c(c1)CCCO2`, the Potency entry is “inactive”.

With `C=CCc1cc(F)c(S(=O)(=O)N2CCN(S(=O)(=O)c3ccc4c(c3)OCCO4)CC2)cc1F`, the Potency result is “inactive”.

Turning to `CC(C)(C)OC(=O)Cc1nnc(-c2cc3ccccc3[nH]2)s1`, the Potency result is “inactive”.

For `O=C1CCCC2=C1C(c1[nH]ncc1Cl)N=C(c1nc3ccccc3o1)N2` (stereo not given), the Potency result was “inactive”.

Consider `O=C(N1CCc2ccc(S(=O)(=O)N3CCN(S(=O)(=O)c4ccc5c(c4)OCCO5)CC3)cc2C1)C(F)(F)F`, for which the Potency entry is “inactive”.

As for `COC(=O)c1ccc(N2CCN(S(=O)(=O)c3ccc4c(c3)CC(=O)N4)CC2)cc1`, the Potency entry was “inactive”.

`COc1cc(F)c(S(=O)(=O)N2CCN(S(=O)(=O)c3ccc(NC(C)=O)cc3)CC2)c(F)c1`: the Potency result was “inactive”.

As for `CC(=O)NC(c1ccco1)c1cc(Br)c2cccnc2c1O` (stereo not given), the Potency entry is “inactive”.

For `O=C(O)c1ccc(CSc2nnc(-c3cccc([S+](=O)([O-])NC4CCCC4)c3)n2-c2ccccc2)cc1`, the Potency entry is “inactive”.

As to `Brc1ccc(-c2csc(N3CCC(c4nn[nH]n4)CC3)n2)cc1`, the Potency result was “inactive”.

As to `COCCNc1cc2c(cc1[S+](=O)([O-])Nc1ccc(C)c(C)c1)CCC(=O)N2`, the Potency entry was “inactive”.

`C=CCNc1oc(-c2cccc(Cl)c2)nc1C#N`: the Potency entry was “inactive”.

With `CC(C)c1ccccc1-c1nccc(NCc2ccc(-c3ccnc(C(F)(F)F)c3)cc2)n1`, the Potency result was “inactive”.

`c1cc2c(cc1CNc1ccc(N3CCOCC3)cc1)OCO2`: the Potency result was “inactive”.

Consider `Cc1cccc(C)c1-n1c(SCC(=O)Nc2ccc(C(=O)O)cc2)nnc1-c1ccc([S+](=O)([O-])N2CCCC2)cc1`, for which the Potency result was “inactive”.

Take `O=C(NCCc1nc2ccccc2n1CCOc1cccc([N+](=O)[O-])c1)C1CCCCC1`: the Potency result is “inactive”.

Take `CCOc1ccc(C(C)CNC(=O)c2cc3sccc3n2Cc2ccccc2)cc1OCC` (stereo not given): the Potency result was “inactive”.

For the compound `COc1cccc(CNc2ccc(S(=O)(=O)Nc3nc(C)cs3)cc2)c1O`, the Potency entry is “inactive”.

As to `Cc1ccc(C[C@H](C(=O)O)N2C(=O)c3ccc(C(=O)O)cc3C2=O)c(C)c1`, the Potency result is “inactive”.
